From publication PMC6212790, “How bacterial xenogeneic silencer rok distinguishes foreign from self DNA in its resident genome”
The full ranking holds about 33,000 sequences; the median of “e-score” is about -0.038, and the highest 2% start at about 0.33. The full list was thinned out, with the highest values kept by preference.

Molecular target: T1, GST-Rok-C97-191 (Bacillus subtilis subsp. subtilis str. …, UniProt O34857 97-191)
T1 sequence: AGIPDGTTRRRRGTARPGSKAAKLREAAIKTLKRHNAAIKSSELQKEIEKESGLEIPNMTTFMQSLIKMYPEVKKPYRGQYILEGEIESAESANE
Assay: protein binding microarray; Rok is a gene silencer of Bacillus subtilis; high values mean tight binding
Settings: protein: recombinant; tags: GST (pTH5325, pDEST15-Magic modified); dsDNA, one strand shown
How it was run: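 Every oligonucleotide joins a 25-mer constant primer to a 35-mer variable part drawn from a de Bruijn sequence of order 10, so each non-palindromic 8-mer appears at least 32 times and each palindromic 8-mer 16 times. The preference for every 8-mer is reported as a unitless, rank-based enrichment score (E-score). This score spans 0.5 for the most favored 8-mer to −0.5 for the most disfavored.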

Sequence | binding signal
GATTGCTA | 0.18 E-score
GTACATAC | 0.172 E-score
AGTCGATC | -0.00304 E-score
AGTCTATC | -0.0937 E-score
ATACCACG | 0.0833 E-score
ATTAAAAT | 0.218 E-score
AAAACAAC | 0.116 E-score
AAGTGGTA | 0.385 E-score
CACAGAGG | -0.0801 E-score
CAAATTAG | 0.044 E-score
CTGGTAGC | -0.00597 E-score
ATCAGCTA | 0.165 E-score
GATAGTAC | 0.184 E-score
AGAATCTA | 0.322 E-score
CAGCTACA | 0.0422 E-score
TACGACAA | 0.151 E-score
AGTAGAAT | 0.422 E-score
ATTCTACA | 0.382 E-score
TGCCAACA | 0.0271 E-score
AAGATACA | 0.151 E-score
CGTTTCAG | -0.0327 E-score
GTTATACA | 0.253 E-score
AAACTATG | 0.229 E-score
ACATATGA | 0.00179 E-score
CCTAGAAA | 0.16 E-score

Sequence | binding signal
CTAAGTCA | -0.0334 E-score
ACAGGCGT | -0.077 E-score
AAATGTAC | 0.364 E-score
ATGTGCAC | -0.0271 E-score
CGGCGGTA | 0.123 E-score
AAAACCGA | 0.0507 E-score
AACATCCG | 0.0335 E-score
GCTAGTAC | 0.184 E-score
TATAAAGA | -0.131 E-score
AATATATT | 0.417 E-score
AGAAACTG | 0.0822 E-score
AAGTGGTC | -0.168 E-score
GTAAATAC | 0.336 E-score
ACACTACT | 0.18 E-score
GAGTACAA | 0.136 E-score
CACATCTA | 0.151 E-score
GAACGTTC | 0.053 E-score
CACTAATC | 0.1 E-score
ACAAGGGC | -0.198 E-score
AGTAAATG | 0.205 E-score
AGTATATA | 0.428 E-score
ACGTATAC | 0.137 E-score
GTAACTAC | 0.417 E-score
ACTAACAC | 0.0585 E-score
GCAGATAA | 0.127 E-score

Sequence | binding signal
CTCTATCA | 0.0167 E-score
CATTGCTA | 0.118 E-score
TTACTGAA | 0.144 E-score
CTATCTTC | 0.105 E-score
CATAGTAG | 0.195 E-score
TATACAAA | 0.347 E-score
CTGTAATA | 0.334 E-score
AAGGATGA | -0.0751 E-score
ATGAACTC | -0.191 E-score
AGTAAAAC | 0.246 E-score
AGCTACTG | 0.233 E-score
ATGCAGTC | -0.0482 E-score
GTGGTAAA | 0.21 E-score
CCTATGTA | 0.302 E-score
AAAGTACG | 0.192 E-score
CCCATTAC | -0.0975 E-score
CAGCTCCA | -0.0439 E-score
CAGAAACG | -0.0943 E-score
ATACATAA | 0.273 E-score
TTAGTAAA | 0.21 E-score
AGTTGAAC | -0.0218 E-score
GACAGGGA | -0.0489 E-score
CATGACTC | 0.0199 E-score
CTACTATA | 0.371 E-score
CCAGGCCG | -0.0324 E-score

Sequence | binding signal
AAGCTGTC | 0.0421 E-score
ACTACTCA | 0.265 E-score
GCTATATA | 0.355 E-score
AGTATCTA | 0.351 E-score
CGGCACTC | -0.0669 E-score
AGTACGAG | 0.125 E-score
ATTAACTC | 0.124 E-score
CTACTTTA | 0.337 E-score
AGATATTA | 0.356 E-score
GGAATATA | 0.377 E-score
TGCGGCAA | 0.0751 E-score
CACTATTA | 0.202 E-score
TAGGGGGA | -0.143 E-score
CAGCAATA | 0.203 E-score
CGACGACC | -0.148 E-score
AAATTTTC | 0.182 E-score
CGTTCTAG | 0.22 E-score
AGTATACA | 0.178 E-score
AGTGTAGG | 0.0625 E-score
ATTCTACC | 0.467 E-score
AGCGGCAC | -0.177 E-score
CAGCAAGA | 0.159 E-score
GTGCAGTA | 0.196 E-score
CACGTAGA | -0.0653 E-score
CTACAGTA | 0.235 E-score

Sequence | binding signal
CGAAATTA | 0.31 E-score
ATGCTGAC | -0.0948 E-score
CAGAAATA | 0.254 E-score
GATATGGA | 0.0314 E-score
GTCACAAA | 0.0798 E-score
GAAAGATA | 0.329 E-score
AAATTTAC | 0.38 E-score
GTAGCTAA | 0.346 E-score
CCTCTTCA | -0.193 E-score
ATCAGTGC | -0.0896 E-score
GTACCAAC | 0.0505 E-score
GAATTATC | 0.23 E-score
CGTGGTCA | -0.0431 E-score
ACACTACG | -0.0248 E-score
GGAATCTA | 0.339 E-score
CTAGTTAA | 0.327 E-score
AACTACCA | 0.433 E-score
CAATATAA | 0.295 E-score
TACATCTA | 0.369 E-score
ATATCTAA | 0.351 E-score
AGAAAATG | 0.187 E-score
ACTATATC | 0.284 E-score
ATATGTTA | 0.331 E-score
CACTTGTA | 0.238 E-score
CTTTACTC | -0.199 E-score

Sequence | binding signal
ACGGTCCT | -0.132 E-score
AACTGCTA | 0.0364 E-score
AGTATCGA | 0.174 E-score
AGTAATAT | 0.386 E-score
CAGGCGAC | -0.00727 E-score
AACTATCT | 0.294 E-score
AAATACAC | 0.25 E-score
AAGTAATA | 0.29 E-score
AAAAAACA | 0.19 E-score
GAATAGCC | -0.126 E-score
AATACTAC | 0.383 E-score
AACTGAGC | 0.0188 E-score
GCCCACAA | -0.0476 E-score
AAAGATAA | 0.33 E-score
ACTAGATA | 0.403 E-score
AAGGTAGC | 0.158 E-score
AGTAAATC | 0.215 E-score
ACCTCACT | -0.0237 E-score
GAATCTAC | 0.423 E-score
ATAAATTA | 0.259 E-score
AGTAATTG | 0.31 E-score
ATAGTACC | 0.254 E-score
CGAAACTC | 0.0357 E-score
CGAAAGAC | -0.0876 E-score
TATGGAGA | 0.0429 E-score

Sequence | binding signal
ATGATAGA | 0.36 E-score
ATTCTATC | 0.414 E-score
GGACTTTA | -0.19 E-score
GTGCTATA | 0.202 E-score
ATCCAGCG | -0.106 E-score
ATCTGTAC | 0.0594 E-score
TAGAATCA | 0.222 E-score
CAAAGGAG | -0.156 E-score
CCTTAGAC | -0.116 E-score
CTATACTA | 0.301 E-score
AACATCCT | 0.0847 E-score
GATTGTAC | 0.365 E-score
AGATTCTC | 0.00255 E-score
GAGCTACA | 0.151 E-score
CTTTTTTA | -0.151 E-score
AAAACTGC | -0.0367 E-score
AAAATACT | 0.371 E-score
AGGTTAGG | -0.139 E-score
AGCTACTA | 0.378 E-score
CGAGTGTC | -0.0337 E-score
CGAGCAAG | -0.0658 E-score
ATACACAT | 0.214 E-score
ATTCTAGC | 0.249 E-score
